Data reported in PubChem BioAssay AID933 (National Center for Advancing Translational Sciences (NCATS), 2007).
Inconclusive results are not listed. Entries that show only a call come without a potency. Values without a mark were called inactive. Calls of active or inactive are those of the source. Calls follow the shape of the dose curve; as a rule, active = well fitted activation curve with a large enough effect in the signal ratio, with a control signal flat; inconclusive = small, poorly fitted or top-dose-only effect, or a change in a side signal; inactive = flat fitted curve, though single readings scatter; the % refers to the signal ratio.

molecular target: Thyrotropin receptor (Homo sapiens) (UniProt P16473); test: Secondary Concentration-Response Assay for Agonists of the Thyroid Stimulating Hormone Receptor: HTRF Activity Detection; conditions: HEK293-TSHR cells, cAMP HTRF ratio, 30 min; series mostly up to 91.7 µM
Sequence (P16473 whole entry, looked up): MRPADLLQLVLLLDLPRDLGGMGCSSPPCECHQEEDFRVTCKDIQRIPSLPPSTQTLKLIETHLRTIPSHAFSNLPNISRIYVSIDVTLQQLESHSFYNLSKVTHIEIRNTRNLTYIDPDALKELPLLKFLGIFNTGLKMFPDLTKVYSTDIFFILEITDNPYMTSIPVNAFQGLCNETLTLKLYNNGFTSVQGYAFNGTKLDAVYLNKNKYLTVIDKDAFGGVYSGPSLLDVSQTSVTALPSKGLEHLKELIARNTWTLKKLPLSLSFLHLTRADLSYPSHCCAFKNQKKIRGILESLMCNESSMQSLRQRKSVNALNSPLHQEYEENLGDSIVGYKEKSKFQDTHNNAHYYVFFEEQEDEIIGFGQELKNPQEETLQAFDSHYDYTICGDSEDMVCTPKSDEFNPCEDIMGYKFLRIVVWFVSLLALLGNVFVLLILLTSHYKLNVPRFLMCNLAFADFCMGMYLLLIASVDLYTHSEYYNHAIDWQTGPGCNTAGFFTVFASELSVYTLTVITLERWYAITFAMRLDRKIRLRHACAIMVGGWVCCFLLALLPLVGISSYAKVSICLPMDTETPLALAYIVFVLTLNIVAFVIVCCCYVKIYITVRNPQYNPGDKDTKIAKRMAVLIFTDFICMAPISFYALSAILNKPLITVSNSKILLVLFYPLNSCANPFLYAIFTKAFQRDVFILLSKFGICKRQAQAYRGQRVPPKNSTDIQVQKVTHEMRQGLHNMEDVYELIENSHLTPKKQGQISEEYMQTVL
In short: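 cAMP accumulation was detected by antibody-based HTRF, excitation 330 nm, emissions 615 and 660 nm. Compounds acted for 30 min at room temperature on stably TSHR-transfected HEK 293 cells, with phosphodiesterase inhibitor RO 20-1724 (100 uM) in the medium.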
Potency is read from the fitted curve at half-maximal effect.

SMILES | activation | Potency
CCS(=O)(=O)N1CCN(C(C)CCc2ccccc2)CC1 (stereo not given) | 0.972% [at 0.00035 µM] | 
COc1ccc(C2Nc3ccccc3C(=O)N2c2ccccc2)cc1Cn1cc([N+](=O)[O-])cn1 (stereo not given) |  | inactive
CCN(CC)CCN1C(=O)c2ccccc2NC1c1cccc(F)c1 (stereo not given) |  | inactive
COc1ccc(C2Nc3ccccc3C(=O)N2Cc2ccco2)cc1COc1ccc(N)cc1 (stereo not given) |  | inactive
COc1ccc(C(=O)N(Cc2cccs2)Cc2cccs2)c(O)c1 |  | 15.8 µM (active)
Cc1onc(-c2ccccc2Cl)c1C(=O)Nc1ccc(-n2nncc2-c2ccco2)cc1 | 0.344% [at 0.00035 µM] | 
O=C(Nc1ccccn1)NC12CC3CC(CC(C3)C1)C2 | 0.487% [at 0.00035 µM] | 
CC(c1ccco1)N(C(=O)c1ccc(Cl)s1)c1ccccn1 (stereo not given) | 0.422% [at 0.00035 µM] | 
COc1cc(OC)cc(C(=O)N(Cc2ccco2)Cc2cccs2)c1 |  | inactive
CS(=O)(=O)N1CCN(C(=O)c2cc(-c3cccs3)nc3ccccc23)CC1 | 0.0393% [at 0.00035 µM] | 
O=C1C2C3CCCC3=C3CCCC3C2C(=O)N1c1cccc(Cl)c1 (stereo not given) |  | inactive
COc1ccc(C(=O)O)cc1COc1ccc(NC(C)=O)cc1 |  | inactive
CC(=O)N1CCCc2cc(S(=O)(=O)N(CC(C)C)CC(C)C)ccc21 | -0.0207% [at 0.00035 µM] | 
COc1ccc(CN(Cc2ccccc2)C(=O)CN2CCN(C)CC2)cc1COc1ccc(NC(C)=O)cc1 |  | inactive
O=C1c2ccccc2NC(c2ccc(F)cc2)N1Cc1ccco1 (stereo not given) |  | inactive
COc1ccc(C2Nc3ccccc3C(=O)N2Cc2ccccc2)cc1CSc1ccccn1 (stereo not given) |  | inactive
COc1ccc(C2Nc3ccccc3C(=O)N2Cc2ccccc2)cc1OCc1ccc(NC(C)=O)cc1 (stereo not given) |  | inactive
O=C1c2ccccc2NC(c2cccc(O)c2)N1Cc1ccco1 (stereo not given) |  | inactive

SMILES | activation | Potency
O=c1c2ccccc2nc(-c2ccccc2O)n1Cc1ccccc1 |  | inactive
COc1ccc(C2Nc3ccccc3C(=O)N2c2ccccc2)cc1COc1ccc(NC(C)=O)cc1 (stereo not given) |  | inactive
Cc1ccccc1N1CCN(c2ncnc3c2cnn3Cc2ccc(Cl)cc2)CC1 | -0.314% [at 0.00035 µM] | 
COc1ccc(C2Nc3ccccc3C(=O)N2c2ccccc2F)cc1COc1ccc(NC(C)=O)cc1 (stereo not given) |  | inactive
Cc1ccc(S(=O)(=O)N2CCC(C(=O)NCCCN3CCCCCC3)CC2)cc1 | 0.566% [at 0.00035 µM] | 
CCOC(=O)COc1c(OC)cc(Cl)cc1C1Nc2ccccc2C(=O)N1c1cccc(C)c1 (stereo not given) |  | inactive
C=C(C)Cn1c(-c2ccccc2)nc2ccccc21 | 0.0214% [at 0.00035 µM] | 
COc1ccc(N2C(=O)c3ccccc3NC2c2ccc(OC)c(Cn3nnc4ccccc43)c2)cc1 (stereo not given) |  | inactive
Cc1occc1-c1nnc(SCC(=O)Nc2ccccc2)n1C(C)c1ccccc1 (stereo not given) | 0.0209% [at 0.00035 µM] | 
COc1ccc(C2Nc3ccccc3C(=O)N2Cc2ccc(C(F)(F)F)cc2)cc1COc1ccc(NC(C)=O)cc1 (stereo not given) |  | inactive
COc1ccc(C2Nc3ccccc3C(=O)N2Cc2cccc(Cl)c2)cc1COc1ccc(NC(C)=O)cc1 (stereo not given) |  | 2.82 µM (active)
COc1ccc(C2Nc3ccccc3C(=O)N2Cc2ccccc2)cc1COc1ccccc1OC (stereo not given) |  | inactive
COc1ccc(CN(Cc2ccccc2)C(=O)c2ccccc2)cc1COc1ccc(NC(C)=O)cc1 |  | 8.91 µM (active)
Cc1cc(C)nc(N(C#N)CC(=O)N2CCC(C(N)=O)CC2)n1 | 1.28% [at 0.00035 µM] | 
COc1ccc(C2Nc3ccccc3C(=O)N2CCc2ccc(Cl)cc2Cl)cc1COc1ccc(NC(C)=O)cc1 (stereo not given) |  | inactive
CCOc1cc(C2Nc3ccccc3C(=O)N2Cc2ccco2)ccc1O (stereo not given) |  | inactive
COc1ccc(C2Nc3ccccc3C(=O)N2Cc2ccco2)cc1 (stereo not given) |  | inactive
